PubChem BioAssay AID1851 (National Center for Advancing Translational Sciences (NCATS), 2009)
The whole screen tested about 16,000 compounds, of which about 2,600 (16%) were called active. About 20% were inconclusive and are not listed. The call rests on the fitted dose curve; in most records, active means well fitted curve in the direction sought with a large enough effect; inconclusive means small, poorly fitted or top-dose-only effect, or effect the other way; inactive means no such curve, though single readings can be large or run the other way. Not all results are given here.

target: Cytochrome P450 2D6 (Homo sapiens) (UniProt P10635); assay: Cytochrome panel assay with activity outcomes; conditions: recombinant CYP, pro-luciferin dealkylation, luminescence, p450-cyp2d6; series mostly up to 57.1 µM; activity, negative = inhibition: at the top concentration
On the % scale 0 is the no-effect control and ±100 the full control effect.

Cytochrome P450 2D6 (Homo sapiens), sequence (P10635 whole entry, looked up): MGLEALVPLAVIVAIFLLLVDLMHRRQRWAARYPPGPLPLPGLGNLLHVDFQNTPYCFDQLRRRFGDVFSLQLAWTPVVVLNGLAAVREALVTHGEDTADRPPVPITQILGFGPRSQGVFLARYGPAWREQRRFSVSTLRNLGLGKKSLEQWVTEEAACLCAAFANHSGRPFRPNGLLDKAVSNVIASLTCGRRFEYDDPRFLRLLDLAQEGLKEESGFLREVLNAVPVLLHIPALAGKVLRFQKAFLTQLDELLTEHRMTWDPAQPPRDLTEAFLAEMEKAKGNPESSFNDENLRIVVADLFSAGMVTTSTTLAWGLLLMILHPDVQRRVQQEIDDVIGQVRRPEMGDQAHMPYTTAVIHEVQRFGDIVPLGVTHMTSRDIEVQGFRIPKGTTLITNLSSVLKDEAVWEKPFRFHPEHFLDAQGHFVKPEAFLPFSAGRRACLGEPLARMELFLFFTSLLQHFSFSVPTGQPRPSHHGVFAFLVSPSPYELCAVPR

Row | Compound | activity, negative = inhibition | AC50
1 | O=C(Nc1ccccc1)/C(=C\c1ccc2c(c1)OCO2)NC(=O)c1ccco1 |  | 15.8 µM (active)
2 | Cc1ccc(-n2nnnc2SCC(=O)NNC(=O)c2ccco2)c(C)c1 | 21.1% (inactive) | 
3 | C=CCn1c(SCC(=O)NC2CCCCC2)nnc1C1CCCCC1 | -0.906% (inactive) | 
4 | CNC(=S)N1CCN(c2cccc(OC)c2)CC1 | -11.4% (inactive) | 
5 | CSc1cc2c(cc1C(F)(F)F)N(C(=O)Nc1cccnc1)CC2 |  | 31.6 µM (active)
6 | Cc1ccc(S(=O)(=O)Nc2ccc(=O)n(Cc3ccc(Cl)c(Cl)c3)c2)cc1 |  | 3.98 µM (active)
7 | Cc1c(-c2c(C#N)c(N)nc3c2CCCCCC3)cnn1C | -4.87% (inactive) | 
8 | CCN(CC)Cc1c(O)ccc2c(=O)c(Oc3ccccc3OC)coc12 | 6.48% (inactive) | 
9 | COC(=O)c1ccc(C2C(Oc3ccccc3)C(=O)N2CCc2ccc(OC)c(OC)c2)cc1 (stereo unspecified) | 6.39% (inactive) | 
10 | Cc1sc(NC(=O)c2ccccc2)c(C(=O)NCCN(C)C)c1C |  | 14.1 µM (active)
11 | COc1ccc(Cn2nnnc2C(c2ccccc2Cl)N2CCC(C(N)=O)CC2)cc1 (stereo unspecified) | -14.7% (inactive) | 
12 | CC1=N/C(=C\c2ccc([N+](=O)[O-])cc2)C(=O)N1c1ccc(Br)c(C)c1 | 3.34% (inactive) | 
13 | Cc1cc(C)cc(N2C(=O)CC(Sc3nnnn3-c3ccccc3)C2=O)c1 (stereo unspecified) | -1.09% (inactive) | 
14 | Cc1ccc(Oc2nnc(-c3ccccc3)cc2C#N)cc1 | 7.73% (inactive) | 
15 | COc1ccc2nc(N)sc2c1 | -5.21% (inactive) | 
16 | Cc1ccccc1/C=C1\OC(=O)c2ccccc21 | -3.09% (inactive) | 
17 | CCOC(=O)Cc1csc(NC(=O)CCCCCN2C(=O)c3ccccc3C2=O)n1 |  | 14.1 µM (active)
18 | COc1cccc(-c2cncnc2NC2CCNCC2)c1 | -13.3% (inactive) | 
19 | CC1=C(C#N)C(Nc2ccc(Cl)cn2)(C(F)(F)F)C(=O)N1 (stereo unspecified) | -11.3% (inactive) | 
20 | C[C@H](O)[C@H](O)[C@@H]1CNc2nc(N)[nH]c(=O)c2N1 | 2.53% (inactive) | 
21 | CC(C)(C)NCC[C@@H](O)c1cc(C(F)(F)F)nc2c(C(F)(F)F)cccc12 |  | 0.316 µM (active)
22 | COc1ccc(NC(=O)c2cc3n(n2)C(C(F)(F)F)CC(c2ccc4c(c2)OCO4)N3)cc1OC (stereo unspecified) | 1.1% (inactive) | 
23 | Cc1ccc(C)c(Nc2nc3nonc3nc2N2CCOCC2)c1 | -9.71% (inactive) | 
24 | O=C1CSc2ccc(C(=O)NCCC3=CCCCC3)cc2N1 | -6.63% (inactive) | 
25 | COc1cccc(Nc2ncc3ncc(=O)n(CCC#N)c3n2)c1 | -7.47% (inactive) | 
26 | Cc1ccc(/C=C2\Sc3ccccc3C2=O)s1 |  | 15.8 µM (active)

Row | Compound | activity, negative = inhibition | AC50
27 | Cc1noc(C)c1-c1cc(NCc2cccnc2)ncn1 |  | inactive
28 | O=C(CSc1ccc(Cl)cc1)Nc1ccc(N2CCN(c3ccccc3)CC2)c(F)c1 | -1.75% (inactive) | 
29 | CC(C)(C)NS(=O)(=O)c1ccc(NS(=O)(=O)c2ccc(F)cc2)cc1 | 10.1% (inactive) | 
30 | CCn1c(-c2nonc2NC(=O)c2ccccc2)nc2ccccc21 | 25.6% (inactive) | 
31 | Cc1ccc2c(c1)NCC(C(=O)NC1CCCCC1)O2 (stereo unspecified) | -7.97% (inactive) | 
32 | Cn1cnnc1SCC(=O)OCN1C(=O)c2ccccc2C1=O | 21.6% (inactive) | 
33 | COc1ccc(C2/C(=C(/O)c3ccccc3)C(=O)C(=O)N2CC(C)O)c(OC)c1 (stereo unspecified) | 1.5% (inactive) | 
34 | COc1ccc(-n2c(=O)c(-c3cc(F)cc(F)c3)nc3cncnc32)cc1 | 4.13% (inactive) | 
35 | O=C(Oc1ccc2c(c1)CN(Cc1ccccc1)CO2)c1ccccc1 |  | 0.501 µM (active)
36 | CN(C)Cc1ccccc1-c1cncnc1NCc1cccs1 |  | 12.6 µM (active)
37 | CCN(CC(=O)Nc1ccc([N+](=O)[O-])cc1OC)c1ccccc1 |  | 14.1 µM (active)
38 | CC[C@H]1C2=C3C(CC[C@H]4C(OC)OC[C@](C)([C@@H]34)N(C(=O)OC(C)(C)C)C2)C(CO)C1CO (stereo partly specified) | 3.96% (inactive) | 
39 | CCOC(=O)CCN1C(=O)[C@H]2[C@H]3[C@H](O)[C@H](O)C/C(=N/OC/C=C(\C)CCC=C(C)C)[C@H]3CC[C@@H]2C1=O | 1.08% [at 11.4 µM] (inactive) | 
40 | O=[N+]([O-])c1cccc2c[nH]nc12 | 18.5% (inactive) | 
41 | COC(=O)CNC(=O)/C=C/c1ccc(OC)cc1 | -6.5% (inactive) | 
42 | O=[N+]([O-])c1ccc(N2CCN(Cc3ccccc3)CC2)c(S(=O)(=O)N2CCOCC2)c1 | -18.2% (inactive) | 
43 | CCCCCn1c(SCc2ccncc2)nc2cc(C(=O)NCc3ccco3)ccc2c1=O |  | 0.794 µM (active)
44 | CCc1noc(C)c1C(=O)Nc1nc(-c2cc(C)ccc2C)c(C)s1 | -10.5% (inactive) | 
45 | COc1ccc(N2CCN(C(=S)Nc3cccc(C)c3)CC2)cc1 | 7.47% (inactive) | 
46 | CNc1c2c(nn1C)CCCC2 | -19.9% (inactive) | 
47 | COc1ccccc1CN1CCCC2(CCN(C(=O)c3cccn3C)CC2)C1 |  | 3.16 µM (active)
48 | Cc1ccsc1-c1nc(-c2ccccc2)c(-c2ccccc2)[nH]1 | -0.505% (inactive) | 
49 | Cc1cc(NC(=O)CSc2ccc3nnc(-c4ccc(F)cc4)n3n2)no1 | -8.11% (inactive) | 
50 | CNCCCCCCCCSc1nc(C(C)C)ccc1C(=O)c1cccs1 |  | 0.00631 µM (active)
51 | Cc1ccc2cc(CCNC(=O)c3ccc(Br)o3)c(=O)[nH]c2c1 | -5.59% (inactive) | 
